This is a sample that favours compounds with a hit; in the whole collection about 2.2% have one here.
ADAM10 inh: ADAM10 inhibition, QFRET primary screen; O14672; recombinant ADAM10, EDANS/DABCYL FRET peptide cleavage, 3 h; inhibition, % at 7 µM; 0.62% of 370,000 active; AID 720582;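 active means inhibition above a per-campaign cutoff equal to the mean of compounds falling between control-based bounds plus 3 SD, cut at about 20% in these data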;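 further: 0% = DMSO wells while the 100% control is not disclosed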
Target sequence (O14672 214-748 limits assumed): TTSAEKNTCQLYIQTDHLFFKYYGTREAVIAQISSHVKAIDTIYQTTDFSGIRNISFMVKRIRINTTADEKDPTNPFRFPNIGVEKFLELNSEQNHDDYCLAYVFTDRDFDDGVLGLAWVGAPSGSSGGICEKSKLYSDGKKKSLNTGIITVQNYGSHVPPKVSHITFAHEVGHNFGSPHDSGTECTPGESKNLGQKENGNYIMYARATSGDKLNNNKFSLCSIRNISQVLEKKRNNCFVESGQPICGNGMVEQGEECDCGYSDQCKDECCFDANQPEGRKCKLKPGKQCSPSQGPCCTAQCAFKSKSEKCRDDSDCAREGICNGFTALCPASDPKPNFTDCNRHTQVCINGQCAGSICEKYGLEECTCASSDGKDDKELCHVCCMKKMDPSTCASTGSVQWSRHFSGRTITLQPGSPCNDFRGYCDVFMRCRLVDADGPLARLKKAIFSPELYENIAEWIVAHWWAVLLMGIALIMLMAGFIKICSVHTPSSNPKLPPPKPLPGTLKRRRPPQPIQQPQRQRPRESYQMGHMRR
ADAM17 inh: inhibitors of human ADAM17. recombinant ADAM17, EDANS/DABCYL FRET peptide cleavage. 0.83% of 370,000 active. inhibition, % at 6.95 µM;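 active means inhibition above the mean of compounds lying between control limits plus 3 SD, set per campaign, cut at about 8.5% in these data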;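 further: 0% = DMSO-only wells as the low control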
KLK7 zymogen act: activators of human kallikrein-7 zymogen. AID 652039. activation, % at 7 µM. 0.9% of 370,000 active. purified proKLK7, EDANS-DABCYL substrate fluorescence; 100% is mature enzyme control, 0% vehicle;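 active means activation above the mean of all tested compounds plus 3 SD, computed per campaign excluding outliers beyond control limits, cut at about 13% in these data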
NPR1 activator: GC-A (human) enzyme activation; P16066; 0.14% of 370,000 active; AID 1671463; activation, % at 10 µM; HEK293 GC-A cells, cGMP TR-FRET, EC30 ANP; 0% at EC30 ANP, 100% saturating ANP; in the data active means activation above about 40%
NPR2 activator: GC-B (human) receptor activation | AID 1920062 | HEK293-GC-B cells, CNP EC30, cGMP TR-FRET; 0% at EC30 CNP, 100% saturating CNP | P20594 | 0.11% of 370,000 active | activation, % at 10 µM;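 active means activation at 10 µM reaching about 35% in either raw or pattern-adjusted values, limit read from the data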
proKLK7 act conf: proKLK7 activation, confirmation; 68% of 3,200 active; shares compounds with KLK7 zymogen act; purified proKLK7, EDANS-DABCYL substrate fluorescence; scaled: vehicle 0, mature enzyme 100; activation, % at 7 µM; AID 686949;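 active means activation, as change over the incubation, above the mean of all tested compounds plus 3 SD, cut at about 13% in these data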
EDANS-DABCYL int: fluorescence interference counter-screen for KLK7 activators | shares compounds with KLK7 zymogen act | EDANS-DABCYL substrate fluorescence interference, no enzyme, 4 h; solvent 0%, active enzyme control 100% | activation, % at 7 µM | 80% of 3,200 active;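 active means activation above the all-compound mean plus 3 SD, ignoring values outside control-based bounds, cut at about 4.8% in these data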;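 further: value is the 4 h activation minus the activation read at time zero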
K7 EDANS ctr: counter-screen for kallikrein-7 activators: EDANS-DABCYL interference, dose response; 20% of 250 active; EDANS-DABCYL peptide fluorescence interference, no enzyme; EC50, µM; AID 720493; shares compounds with KLK7 zymogen act;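 active means compounds that raise the fluorescence signal in this interference counterscreen, with EC50 at or below 10 µM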;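 further: intact quenched peptide substrate alone read at 355 nm excitation and 520 nm emission; signal is fluorescence gain from T0 to T4 after four hours at room temperature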
* marks the source's active call; other numbers are inactive results; i = inactive; . = no result given.

SMILES	ADAM10 inh	ADAM17 inh	KLK7 zymogen act	NPR1 activator	NPR2 activator	proKLK7 act conf	EDANS-DABCYL int	others
COc1ccc2c(c1)c1ncn(CCN3CCCC3)c(=O)c1n2C	i	-208.0	24.3*	0.2	-2.6	4.0	5.9*
CCCCN1CN2Cc3cc(OC)ccc3C2CS1(=O)=O (configuration not stated)	-26.6	-8.1	-0.6	0.0	5.4	.	.
O=C(O)CCc1nn2c3ccccc3nc2n(CCN2CCCCC2)c1=O	-225.8	-67.4	56.6*	3.8	1.0	14.9*	12.6*	K7 EDANS ctr=i
CCOC(=O)[C@]12CCCCC/C=C\1N(CCc1ccc(Cl)cc1)C(=O)[C@H]2CC(=O)NCc1cccc2ccccc12	6.5	4.7	-0.5	-5.0	-0.4	.	.
CC(C)NC(=O)N[C@H]1C[C@@H]2O[C@H](CO)CC[C@@H]2O[C@@H]1CCc1ccc(-c2ccc(F)cc2)cc1	0.8	2.5	0.4	7.8	-1.4	.	.
Cc1nn2c(c1-c1ccccc1)NC1=C(C(=O)CCC1)C2c1ccccc1 (configuration not stated)	i	-494.5	30.1*	-11.1	-9.5	62.6*	74.2*
CCOC(=O)c1c(C)[nH]c(C)c1C(=O)CSc1nc2ccccc2c(=O)n1-c1ccc(C)cc1	7.2	3.9	0.6	0.0	5.2	.	.
Cc1cc(C)nc(N2CCC(C(=O)N(C)CCc3ccccc3)CC2)n1	-46.5	-9.3	0.3	1.8	9.2	.	.
O=c1oc2c(CN3CCOCC3)c(O)ccc2c2c1CCCC2	i	i	51.9*	5.8	-5.2	68.9*	64.3*
N#CC1=C(N)C(C#N)(C#N)C(c2ccncc2)C2CN(C(=O)OCc3ccccc3)CC=C12 (configuration not stated)	-293.8	-104.9	17.3*	6.2	11.6	36.0*	35.2*
CN(CCO)c1cccc2c1S(=O)(=O)N(Cc1cn(Cc3ccccc3C(F)(F)F)nn1)Cc1ccccc1O2	-11.2	-3.5	0.2	0.5	8.3	.	.
COC(=O)C[C@H]1CC[C@@H]2[C@@H](COc3ccc(NC(=O)Nc4ccccc4OC)cc3C(=O)N2C)O1	0.6	0.9	0.2	3.2	-0.8	.	.
C[C@@H](/C=C/C(=O)OC(C)(C)C)Sc1ccc(C(C)(C)C)cc1	-0.1	-2.0	-0.5	-4.7	0.0	.	.
CC(=O)Nc1nc2ncccn2c1-c1ccc(C)cc1	i	-339.1	22.5*	0.2	1.1	48.5*	49.6*
COc1ccc(C(=O)N(C)[C@H]2C[C@H]3c4[nH]c5ccccc5c4CCN3C(=O)[C@H]2CO)cc1	i	-230.0	43.7*	3.1	2.4	50.7*	56.6*
O=C(NCCCN1CCOCC1)c1cc2c(s1)-c1ccccc1OC2	i	i	46.8*	4.2	-1.7	68.0*	65.1*
O=Cc1c(Cl)nc2ccccn2c1=O	-43.5	-17.3	41.9*	0.6	-3.2	22.3*	20.4*
C=CC(=O)NC1CCCCN(C(C)C)C1=O (configuration not stated)	5.5	-3.4	0.6	1.5	4.8	.	.
C[C@H]1COc2cc(Br)ccc2S(=O)(=O)N1Cc1cn(Cc2ccccc2)nn1	-6.4	-3.1	0.3	-6.5	-7.6	.	.
N=c1oc2ccc3ccccc3c2cc1-c1nnc2n1CCCCC2	i	i	62.7*	9.6	-0.1	71.6*	71.7*
O=C(OC12CCCN(C1)/C(=C/c1ccc(Cl)cc1)C2)c1cccc(F)c1 (configuration not stated)	3.6	1.0	-0.7	-5.2	-13.3	.	.
